Screening data deposited in PubChem BioAssay by National Center for Advancing Translational Sciences (NCATS).
ELG1 genotox: induces genotoxicity in HEK293T cells with luciferase-tagged ELG1; Potency, µM (series often up to 46 µM), for inactives: at the highest dose activity change, positive = activation, actives largely listed as activators; AID 504466; 330,000 tested, 1.3% active; HEK293T ELG1-luciferase reporter, luminescence, 16 h; also: % of control where 0% means no effect; nearly all actives have a fitted effect of over 60% in size
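Luminescence read-out: rising ELG1-luciferase signal, reflecting elevated ELG1 protein under genetic stress, flags genotoxic compounds. Cells were treated for 16 hr at 37 °C before ONE-Glo detection.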
FLuc modulator: firefly luciferase modulation, counter-screen for miR-21 project; Potency, µM (highest dose often 57.5 µM), inactives show at the highest dose activity change, negative = inhibition, hits mostly inhibitors; purified FLuc, Km substrates, luminescence inhibition; AID 588342; 360,000 tested, 6.9% active; P08659;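 also: plate controls were vehicle for no effect and reference inhibitor for full effect; nearly all actives have a fitted effect of over 55% in size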
Target sequence (P08659 whole entry, looked up): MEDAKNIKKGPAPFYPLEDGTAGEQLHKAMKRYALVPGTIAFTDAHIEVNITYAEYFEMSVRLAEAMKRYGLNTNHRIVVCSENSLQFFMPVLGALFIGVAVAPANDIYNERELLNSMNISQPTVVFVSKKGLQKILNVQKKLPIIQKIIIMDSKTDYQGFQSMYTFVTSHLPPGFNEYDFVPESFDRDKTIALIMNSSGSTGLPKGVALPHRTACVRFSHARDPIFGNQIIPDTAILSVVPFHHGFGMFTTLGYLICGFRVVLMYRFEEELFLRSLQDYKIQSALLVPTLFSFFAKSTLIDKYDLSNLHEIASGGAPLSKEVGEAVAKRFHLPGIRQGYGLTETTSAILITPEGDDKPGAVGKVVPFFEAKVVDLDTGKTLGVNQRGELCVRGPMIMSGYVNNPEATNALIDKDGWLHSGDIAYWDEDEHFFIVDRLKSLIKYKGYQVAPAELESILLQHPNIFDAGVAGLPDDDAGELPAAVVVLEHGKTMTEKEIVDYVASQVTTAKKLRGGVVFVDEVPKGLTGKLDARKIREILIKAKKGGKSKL
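Purified P. pyralis luciferase, 10 nM final, with Km-level 10 uM D-luciferin and 10 uM ATP in 50 mM Tris acetate pH 7.5, 10 mM Mg acetate, 0.01% Tween-20, 0.05% BSA; 6-point qHTS titration about 60 µM downward; luminescence read.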
Rab9 promoter act: activators of Rab9 promoter; Huh7 Rab9 promoter-luciferase reporter, luminescence, 24 h; Potency, µM (top dose mostly 9.22 µM), for the others: top-dose activation, negative = inhibition, most hits filed as activators; 320,000 tested, 2.8% active; also: % of control where 0% means no effect; nearly all actives have a fitted effect of over 60% in size
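Stable Rab9-luc Huh7, 1500 cells/well, 2 h settle; cmpd in DMSO, 24 h, 37 °C/5% CO2; luciferase reagent 10 min RT; luminescence.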
NPC1 promoter act: activates the NPC1 promoter; AID 485313; 320,000 tested, 2.4% active; Potency, µM (titrated, usually from 9.22 µM), for inactives: top-dose activation, actives largely listed as activators; Huh7 NPC1 promoter luciferase reporter, 24 h; also: % of control where 0% means no effect; nearly all actives have a fitted effect of over 60% in size
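Quantitative HTS used a cell-based reporter: Huh7 cells stably bearing the NPC1 promoter upstream of luciferase were treated with compounds for 24 h, and promoter activation was read as luminescence.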
SMN2 splice enh: increases expression of the SMN2 splice variant; 210,000 tested, 2.8% active; HEK293 SMN2-luciferase splicing reporter, luminescence, 30-36 h; Potency, µM (doses to about 46.1 µM), without a hit: at the top dose activity change, positive = activation, hits mostly activators; AID 1458; also: % of control where 0% means no effect; nearly all actives have a fitted effect of over 55% in size
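HEK293 cells carry an SMN2 minigene-luciferase reporter in which exon 7 inclusion puts luciferase in frame. Cells were seeded at 2000 cells/well, attached for 10-12 hours, then exposed to compounds for 30-36 hours at 37C before ONE-Glo luminescence.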
* = called active by the depositor; ? = inconclusive; · = no result shown; [ ] = another dose, or the depositor's remark. The list is not random: actives were taken first. Their share in the collection is about 7.4%. Calls follow the shape of the dose curve; as a rule, active = well fitted curve in the direction sought with a large enough effect; inconclusive = small, poorly fitted or top-dose-only effect, or another doubt; inactive = no such curve, though single readings can be large; an effect the other way counts as inactive or inconclusive. Potency is read from the fitted curve at half-maximal effect.

SMILES | ELG1 genotox | FLuc modulator | Rab9 promoter act | NPC1 promoter act | SMN2 splice enh
CSc1nc(-c2ccccc2)c(C#N)c(=O)[nH]1 | -2% | -1% | -3% | 0% | ·
O=C(N/N=C\c1cn[nH]c1-c1ccccc1)c1cccs1 | 13% | 24µM* | 1% | 0% | 19%
N#CC1=C(N)Oc2cc3c(cc2C1c1ccc(Cl)cc1)OCO3 (stereo unspecified) | -2% | -2% | -1% | -4% | 25µM*
Cc1nc2sc(C(N)=O)c(N)c2c2c1CCCC2 | -18% | 12µM* | 10% | ? | ·
CC/C=C/C(=O)N1CC2(CC(c3cccc(NC(=O)COc4ccc(Cl)cc4)c3)=NO2)C[C@H]1C(N)=O (stereo partly specified) | -11% | 12µM* | 0% | 5% | ·
CC(=O)c1cccc(Nc2nc(-c3cccnc3)cs2)c1 | 7% | 11µM* | ? | 3.5µM* | ·
COc1ccc(C)cc1NC(=O)Nc1ccc(C(=O)N2CCCC2)cc1 | 18% | 13µM* | 29% | 23% | ·
Cc1cc(Cc2cc(Cc3cc(C)cc(C(C)(C)C)c3O)c(C)cc2C)c(O)c(C(C)(C)C)c1 | · | · | · | · | 4%[9.22 µM]
Cc1ccc(-c2noc(CSc3ccccc3)n2)cc1 | 7.3µM* | 2.1µM* | 1.8µM* | 1.8µM* | ?
O=C(COC(=O)c1ccccc1F)c1ccc(-n2nncc2-c2ccco2)cc1 | 2% | 12µM* | -4% | 7% | 0%
CN(C)c1ccc(/C=N/NC(=O)c2ccc3c(c2)OCCO3)cc1 | ? | 4.8µM* | ? | ? | ·
CC(C)n1cc(/C=N/Nc2ccc(Cl)c(C(=O)O)c2)c2ccccc21 | 8.2µM* | 13µM* | 1.6µM* | 1.8µM* | ·
CN(C)c1ccc(CNc2ccc3c(c2)ncn3C(C)(C)C)cc1 | 13% | 8.5µM* | -1% | -1% | ·
O=C(Nc1ccc(F)cc1)c1ccccc1 | ? | 24µM* | ? | ? | 19%
C[C@]12CC[C@@H](O)C[C@@H]1CC[C@@H]1[C@@H]2CC[C@]2(C)C=CC[C@@H]12 | · | · | · | · | -18%
CC(C)=CC(=O)Nc1ccc(Br)cc1 | 3.7µM* | 4.8µM* | 1.4µM* | 2.5µM* | 13µM*
COc1ccc2nc(NC(=O)CCc3ccc(OC)c(OC)c3)sc2c1 | 10% | -9% | 10% | 2% | 12%
CC1CCN(Cc2c(O)ccc3c(=O)c(-c4nc5ccccc5s4)c(N)oc23)CC1 | -1% | 11µM* | -4% | -4% | 20%
NC(=O)[C@H]1CC2(CC(c3cccc(NC(=O)COc4ccc(Cl)cc4)c3)=NO2)CN1C(=O)C(c1ccccc1)c1ccccc1 (stereo partly specified) | -9% | ? | -15% | -8% | ·
O=C(Nc1ccc(-c2nc3ccccc3[nH]2)cc1)c1ccccc1NS(=O)(=O)c1ccc(F)cc1 | 0% | ? | 6% | -4% | -24%
Fc1ccc(NCc2ccccc2-c2nnc(-c3ccccc3Cl)o2)cc1Cl | · | ? | · | · | 11%
CCc1ccc2oc(C(=O)NCCc3ccc(OC)c(OC)c3)cc(=O)c2c1 | · | 0% | · | · | -55%
COc1ccc(Oc2ncc3nc(-c4ccccc4)c(=O)n(Cc4cccs4)c3n2)cc1 | · | · | · | · | -26%
CC(C)n1cnnc1SCC(=O)Nc1ccc(N2CCCCC2)cc1 | ? | 6µM* | 2% | -3% | ·
Cc1ccc(/C=C2\SC(=S)N(CCC(=O)NCCCN3CCOCC3)C2=O)cc1 | -8% | ? | -2% | -2% | ·
SMILES | ELG1 genotox | FLuc modulator | Rab9 promoter act | NPC1 promoter act | SMN2 splice enh
CCc1ccc(C(=O)NC2=NC(c3cc(OC)ccc3OC)CC(=O)N2)cc1 (stereo unspecified) | · | -1% | · | · | 7%
COc1ccc(-c2nc(CN3CCC(C(=O)NCCCN4CCN(c5ccccc5F)CC4)CC3)c(C)o2)cc1OC | · | -1% | · | · | -57%
CCc1c(C(=O)Nc2ccc(C)c(C)c2)[nH]c(C)c1C(C)=O | ? | 15µM* | 3.2µM* | ? | ·
Cc1cc(OCC(=O)N(C)C2CCCCC2)cc(C)c1Cl | ? | ? | 2% | 12% | 23%
Cn1c(/C(C#N)=C/Nc2ccccn2)nc2ccccc21 | 2% | ? | 23% | 13% | ·
COc1ccc(-n2cc(C(=O)NCc3ccc(Cl)cc3)c3ccccc3c2=O)cc1 | · | 0% | · | · | ·
CNC(=O)Nc1ccc(C2SCCS2)cc1 | 9% | 17µM* | 4% | 18% | ·
COc1ccccc1/C=C/c1ccc2cccc(O)c2n1 | 21µM* | 4.8µM* | ? | ? | ·
CCOC(=O)c1ccc(NC(=O)CN(c2ccc(C)cc2)S(=O)(=O)c2c(C)noc2C)cc1 | · | 1% | · | · | -73%
CNC(=S)NNC(=O)c1sc(-c2cc(C)on2)nc1C | 1% | 17µM* | -1% | -4% | ·
c1ccc(-c2ccc(-c3cn4c(n3)CCC4)cc2)cc1 | ? | 0.85µM* | ? | 0.45µM* | 27%
CCc1nn(CC(=O)NC2CC2)c(=O)c2cc3c(OC)cccc3n12 | · | -3% | · | · | 5%
O=C(CCN1C(=O)/C(=C/c2ccco2)SC1=S)Nc1ccc(O)cc1C(=O)O | 0% | ? | -2% | -1% | ·
O=C(COc1cccc(NC(=O)c2ccco2)c1)c1ccccc1 | 0% | 17µM* | 10% | 7% | -32%
COc1ccc(CCC(=O)N2CCc3ccccc32)cc1 | ? | 9.5µM* | ? | ? | 0%
CCC(=O)N1CCc2cc(S(=O)(=O)CCC(=O)N3CCN(c4ccccc4Cl)CC3)ccc21 | · | -3% | · | · | 0%
C/C(N)=C(/C#N)C(=O)CSc1nc2ccc(C)cc2[nH]1 | ? | 4.8µM* | 1.1µM* | 1.4µM* | 10µM*
COC(=O)c1sccc1S(=O)(=O)N(CC(=O)NCc1ccc(C)cc1)c1ccc(Cl)cc1 | · | -8% | · | · | ·
COc1cccc(-c2nc(CCl)cs2)c1 | 1% | 27µM* | 6% | -5% | -8%
N#CCC(=O)Nc1ccc(C(=O)OCC(=O)c2ccc3c(c2)OCO3)cc1 | 12% | ? | 4µM* | ? | ·
Cc1ccc(-c2nc3c4ccccc4n(CC(=O)NCc4ccc(F)cc4)c(=O)n3n2)cc1 | · | -2% | · | · | ·
CCN(CC)CCn1c2c(c(SCC(=O)Nc3cccc(C(F)(F)F)c3)nc1=O)CCC2 | · | -5% | · | · | ·
O=C(Nc1cccc(Cl)c1)c1cccc(N2C(=O)C3CC=CCC3C2=O)c1 (stereo unspecified) | -21% | -19% | -3% | 0% | ·
Cc1ccc(C2=N/C(=C\c3cccc(F)c3)C(=O)O2)cc1 | 0% | 3µM* | 1% | 2% | ·
O=C(CSc1ncccc1-c1nc2ccccc2[nH]1)N1CCN(c2ccccc2F)CC1 | -2% | 19µM* | 21% | -11% | -19%
COc1ccc2c(=O)cc(C(F)(F)C(F)(F)F)oc2c1 | 0% | -3% | 6% | 4% | ·
CCOC(=O)C(=O)C1(C(=O)OCC)Oc2cc(OC)cc(OC)c2C(=O)C1c1ccccc1 (stereo unspecified) | · | · | · | · | -12%
CCOC(=O)c1c(C)[nH]c(C)c1S(=O)(=O)N1CCC(C(=O)NCc2ccc(F)cc2)CC1 | · | -7% | · | · | ·
CC(=O)Nc1ccc2nc(-c3ccncc3)[nH]c2c1 | 13% | -19% | 0% | 4% | 8%
